# CYP2C9 inhib – blockers of cytochrome P450 2C9 activity – biochemical, luminescence, ADME assay, primary screen | P11712 | CYP2C9 Supersomes, luciferin-H conversion | inhibition, % at 5 µM | actives 20% (n = 96,000);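 active means blocking of liver enzyme CYP2C9 beyond about 50% at 5 µM, limit read from the data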
# CYP2C19 inh – blockers of cytochrome P450 2C19 activity – biochemical, luminescence, ADME assay, primary screen | actives 21% (n = 96,000) | inhibition, % at 5 µM | CYP2C19 Supersomes, luciferin-H EGE luminescence, 30 min | AID 778, 2007 | P33261;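 active means CYP2C19 inhibition above a set limit at 5 µM in the primary screen, cut at about 50% in these data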;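 further: plate controls were negative control wells for no effect and 2.5 mM tranylcypromine positive control for full effect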
# CYP2C9 activ – human CYP2C9 activators, primary screen, biochemical, luminescence | Cytochrome P450 2C9 (Homo sapiens), P11712 | recombinant CYP2C9, luciferin-H conversion; stronger effect = higher value; factor 1 = untreated enzyme, 0 = blocked | activation factor at 5 µM | actives 1.4% (n = 96,000) | AID 1024, 2008;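 active means activation factor of 2 or more for CYP2C9 at a 5 µM dose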;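 further: 0 = sulfaphenazole-blocked wells and 1 = vehicle-only wells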
# hDAT+cocaine – changed hDAT dopamine uptake under cocaine IC80, either direction, primary screen, cocaine antagonist project, cell-based, LLC-PK1 hDAT, [14C]-dopamine uptake, MLSMR | Sodium-dependent dopamine transporter (Homo sapiens), Q01959 | LLC-PK1 hDAT cells, [14C]-dopamine uptake with cocaine IC80; actives deviate in either direction | B-score at 10 µM | actives 1.3% (n = 110,000) | AID 449768, 2010;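 active means Z score or B-score, a plate-position-corrected score, falls beyond the plate's 99.7% confidence bounds, in either direction; inactive means both scores lie inside the 99.7% bounds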;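 further: scored against the spread of the other compound wells on the same plate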
# CYP2C19 act – human CYP2C19 activators, primary screen, biochemical, luminescence; recombinant CYP2C19, luciferin-H EGE luminescence; stronger effect = higher value; 0 = fully inhibited enzyme, 1 = untreated enzyme; activation factor at 5 µM; 96,000 tested, under 10 active;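 active means activation factor of at least 2 at 5 µM in the primary screen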;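 further: 0 = wells with 2.5 mM tranylcypromine and 1 = vehicle-only wells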
# D1 allo mod – D1 CRE-luciferase signal change, two-sided – cell-based, HEK293 D1, dopamine EC30, D1 allosteric modulator project, primary screen; B-score at 10 µM; dopamine EC30 potentiation; actives deviate in either direction; actives 5.9% (n = 58,000);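 active means luminescence count or its row- and column-corrected plate score outside the 99.7% band of the plate's sample wells, on either side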
# Target sequence (P21728 whole entry, looked up): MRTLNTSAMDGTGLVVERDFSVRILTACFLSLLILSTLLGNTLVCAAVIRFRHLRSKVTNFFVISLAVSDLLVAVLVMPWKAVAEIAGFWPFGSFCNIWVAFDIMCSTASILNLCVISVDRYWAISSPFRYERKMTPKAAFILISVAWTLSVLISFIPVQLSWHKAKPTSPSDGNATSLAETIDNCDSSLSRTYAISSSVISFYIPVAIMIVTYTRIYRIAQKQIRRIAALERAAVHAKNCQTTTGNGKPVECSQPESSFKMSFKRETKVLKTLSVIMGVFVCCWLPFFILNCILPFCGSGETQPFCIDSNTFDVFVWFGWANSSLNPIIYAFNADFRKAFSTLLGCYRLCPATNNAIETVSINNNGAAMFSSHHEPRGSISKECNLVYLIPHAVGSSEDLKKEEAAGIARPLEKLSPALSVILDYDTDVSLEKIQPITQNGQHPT
# Numbers without * were called inactive; . = no result shown. This is a sample that favours compounds with a hit; in the whole collection about 28% have one here.
SMILES,CYP2C9 inhib,CYP2C19 inh,CYP2C9 activ,hDAT+cocaine,CYP2C19 act,D1 allo mod
CC(=O)Nc1ccc(S(=O)(=O)N2CCN(CC(=O)NC3CCCC3)CC2)cc1,-9,-21,1.1,-0.72,1.2,-0.49
COc1ccc(OC)c(S(=O)(=O)N2Cc3ccccc3CC2C(=O)O)c1 (stereo not given),8,12,0.9,-0.13,0.9,-0.5
Cc1cccc2cc(CN(CC3CCCO3)S(=O)(=O)c3ccccc3)c3nnnn3c12 (stereo not given),-6,-15,1.1,.,1.1,0.083
COc1ccc(-c2cnc(SCC(=O)Nc3nc(C(C)(C)C)cs3)n2Cc2ccco2)cc1,.,.,.,0.26,.,.
COc1cc2nc(SCC(=O)NCc3ccco3)n(Cc3ccc(Cl)cc3)c(=O)c2cc1OC,.,.,.,3.8*,.,-3.8*
CCNC(=O)CSc1nnc(-c2ccc(OC)cc2)n1CC(C)C,21,11,0.8,0.0025,0.9,.
O=C(CSc1nnc(CN2CCOCC2)n1-c1ccccc1)Nc1ccc(Cl)cc1,.,.,.,0.034,.,-0.29
O=C(/C=C/c1ccc2ccccc2c1)c1ccoc1,34,58*,0.7,-0.17,0.4,.
Cc1ccc(N=C2NC(=O)C(CC(=O)O)S2)cc1 (stereo not given),-8,-16,1.1,0.13,1.2,.
Cc1ccc(NC(=O)CSC2=C(C#N)C(c3ccco3)C3=C(CC(C)(C)CC3=O)N2)cc1 (stereo not given),96*,93*,0,0.34,0.1,-0.0092
Cc1nc(SCCCSc2n[nH]c(C)n2)n[nH]1,.,.,.,-0.33,.,0.0095
Cc1noc(C)c1C(=O)OCC(=O)c1cc(C)n(Cc2ccccc2Cl)c1C,87*,90*,0.1,0.79,0.1,0.35
CCOC(=O)c1c(-c2cccs2)csc1NC(=O)CNCCN1CCOCC1,68*,28,0.3,-0.098,0.7,.
CCOCCCNC(=O)C(c1ccc(C)cc1)N(Cc1ccc2c(c1)OCO2)C(=O)c1cnccn1 (stereo not given),1,17,1,-0.55,0.8,0.7
COc1ccc(OC)c(N=c2oc3c(OC)cccc3cc2C(=O)NCc2ccco2)c1,50*,45,0.5,0.78,0.6,0.028
CCn1c(C(C#N)/C(=N\S(=O)(=O)c2cccs2)c2ccccc2)nc2ccccc21 (stereo not given),12,3,0.9,-0.55,1,0.96
CCOc1ccc(NC(=O)CCn2c(=O)[nH]c3ccsc3c2=O)cc1,57*,16,0.4,-0.44,0.8,.
Cc1nn(C)c(C)c1S(=O)(=O)N(CC(=O)N1CCc2ccccc21)c1ccc(C(C)C)cc1,74*,59*,0.3,0.13,0.4,.
Cc1sc2nc(SCC(=O)c3cccs3)n(Cc3ccco3)c(=O)c2c1C,28,2,0.7,-0.0039,1,2.8
CC(C)C(=O)Nc1ccc(Cc2ccc(NC(=O)C(C)C)c(O)c2)cc1O,93*,64*,0.1,-0.83,0.4,.
CCOC(=O)CSC1=C(C#N)C(c2ccco2)C(C(=O)Nc2cccc(C(F)(F)F)c2)=C(C)N1 (stereo not given),82*,78*,0.2,-0.04,0.2,-1.1
COc1ccc(-c2noc(-c3ccccc3-c3ccccc3)n2)cc1OC,67*,36,0.3,.,0.6,0.63
CCOC(=O)CC(=O)CSc1nc2ccccc2c(=O)n1-c1ccc(C(=O)NCCOC)cc1,78*,74*,0.2,-0.26,0.3,.
NC(=O)CS(=O)(=O)c1nc2ccccc2n1Cc1ccccc1F,-7,39,1.1,0.12,0.6,0.4
C=CCSc1nc(N)c(C(=O)Nc2ccccc2C)cc1C(N)=O,66*,68*,0.3,0.52,0.3,-0.32
SMILES,CYP2C9 inhib,CYP2C19 inh,CYP2C9 activ,hDAT+cocaine,CYP2C19 act,D1 allo mod
CNc1cc(C(F)(F)F)nc(-c2ccccn2)n1,25,3,0.8,0.72,1,.
Cc1cccc2cc3c(NC(=O)C(C)C)nn(C)c3nc12,2,8,1,-0.012,0.9,0.052
O=C(NCCc1ccccc1)c1cccs1,5,53*,1,0.87,0.5,.
O=C(NCCN1CCCC1)c1cc(-c2ccncc2)nc2ccc(S(=O)(=O)N3CCOCC3)cc12,32,40,0.7,0.75,0.6,0.59
Cc1ccc2[nH]c3c(=O)n(Cc4ccncc4)cnc3c2c1,63*,50,0.4,-2.1,0.5,.
COc1ccccc1Nc1nc(N)nc(CN2CCN(c3ccccc3)CC2)n1,14,21,0.9,2.5*,0.8,-0.09
CCCCN(C)/C=N/c1c(C#N)cnn1-c1ccc(C)cc1,60*,40,0.4,0.66,0.6,.
Brc1ccc(-c2cn3nc4c(nc3n2)CCCC4)cc1,19,38,0.8,-0.081,0.6,.
COC(=O)CCC(=O)Nc1ccc(Br)cc1,38,65*,0.6,-0.51,0.3,-0.86
Cc1ccc(C(=O)Nc2c(-c3cccs3)c(=O)c3ccccc3n2C)cc1,98*,18,0,0.23,0.8,.
O=C(O)CNS(=O)(=O)c1cccc2nsnc12,0,-6,1,-1.2,1.1,.
Cc1cc(N2CCC3(CC2)OCCO3)n2nc(C)c(-c3ccc(Cl)cc3)c2n1,.,.,.,.,.,0.78
N=C1N(/N=C/c2ccccc2)C(=Nc2ccccc2)C(=S)N1c1ccccc1,.,.,.,1.3,.,.
O=C1C(Cc2ccc(O)cc2)NC(=S)N1c1ccccc1 (stereo not given),38,57*,0.6,1.3,0.4,.
O=c1c2ccccc2sn1-c1cc(S(=O)(=O)N2CCOCC2)ccc1N1CCCC1,79*,44,0.2,-1.2,0.6,.
CN1C(=O)C2ON(c3ccccc3)C(c3cccs3)C2C1=O (stereo not given),33,59*,0.7,-1.3,0.4,-1.4
CCC(CC)C(=O)NCCc1ccc(S(N)(=O)=O)cc1,49,-14,0.5,0.0062,1.1,0.22
CCCc1[nH]nc2c1C(c1cccc(OC(=O)c3ccco3)c1)C(C#N)=C(N)O2 (stereo not given),26,-6,0.7,-0.0056,1.1,2.6
COc1ccc(-c2csc(Nc3cccnc3)n2)cc1OC,22,79*,0.8,0.51,0.2,.
CCC(=O)N1CCN=C1SCc1ccc(Cl)cc1,19,84*,0.8,-0.56,0.2,0.73
Cc1cc2c(ncn2Cc2ccccc2)c(NS(C)(=O)=O)c1C,35,54*,0.6,0.02,0.5,.
O=S(=O)(NCCc1ccncc1)c1ccc(S(=O)(=O)N2CCCCCC2)cc1,92*,99*,0.1,0.088,0,0.14
O=C(NCc1nc2ccccc2[nH]1)C1=C[C@@H](c2ccc(C(F)(F)F)cc2)C[C@@H](OCc2ccc(CO)cc2)O1,.,.,.,-0.11,.,.
O=C(Nc1ncc(Cc2ccccc2)s1)C1CCCO1 (stereo not given),32,20,0.7,-0.36,0.8,-3.7*
CCOC(=O)C(C)Oc1ccc2c(C)cc(=O)oc2c1C(C)=O (stereo not given),7,58*,0.9,-1.2,0.4,.
CC1CC(=O)N(CC(=O)NCc2ccc3c(c2)OCO3)c2ccccc2S1 (stereo not given),42,100*,0.6,.,0,0.36

# High-throughput results deposited in PubChem BioAssay by several laboratories.
